From PubChem
An excerpt weighted towards active compounds, which were near 3.1% of everything screened.
KKLEB cytotox: counter-screen for CF NF-kB inhibitors: cytotoxicity; AID 602141; KKLEB CF airway cells viability, ATPlite luminescence, overnight; active compounds read low; cells stimulated with P. aeruginosa culture filtrate; activity change (cytotoxicity), % at 5 µM; 360,000 compounds, 0.36% hits;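 active means corrected activity change at or below -50% at 5 µM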
ABHD5-PLIN5 inh: ABHD5-PLIN5 protein interaction inhibition. Q00G26+Q8WTS1. Split G. princeps luciferase complementation, luminescence, 4 h. inhibition, % at 4 µM. 360,000 compounds, 0.78% hits;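 active means inhibition above the mean inhibition across every tested compound plus 3 SD, cut at about 22% in these data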
Peg3 prom inh: inhibitors of Peg3 promoter | AID 588405 | HeLa PEG-Prom luciferase reporter, luminescence, overnight | inhibition, % at 20 µM | 360,000 compounds, 1.7% hits;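 active means inhibition of at least 50% at 20 µM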
HIF-2a block: HIF-2a inhibition; 786-0 RCC cells HIF-2a reporter, luciferase luminescence, overnight; inhibition, % at 18.8 µM; 360,000 compounds, 0.72% hits;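 active means inhibition of the luminescence signal of 40% or more relative to plate controls, in a single-dose primary screen at 18.75 µM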
CF NFkB block: inhibitors of cystic fibrosis induced NF-kB; KKLEB NF-kB-GFP reporter, PAF-induced, GFP fluorescence overnight; inhibition, % at 5 µM; 360,000 compounds, 0.86% hits; AID 588850;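 active means at least 50% inhibition at 5 µM, scaled per plate between neutral and stimulator controls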;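 further: PAF is a Pseudomonas aeruginosa culture filtrate used as stimulus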
TRPM1 prom inh: inhibitors of MITF-driven TRPM1 promoter in melanoma cells. SK-MEL-5 TRPM1 promoter luciferase, 24 h. AID 488899. 330,000 compounds, 0.83% hits. inhibition, % at 12.5 µM;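 active means mean inhibition across replicates of 60% or more, whatever share of single replicates reaches that level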
CF NFkB inh conf: CF NF-kB inhibition confirmation, single concentration; shares compounds with CF NFkB block; 1,300 compounds, 64% hits; inhibition, % at 5 µM; KKLEB CF airway cells, PAF-induced NF-kB-GFP fluorescence, overnight; AID 602472; in the data active means inhibition above about 40%;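 further: stimulus PAF is a Pseudomonas aeruginosa filtrate and not platelet activating factor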
ABHD5 PLIN5 conf: confirmation of human ABHD5-PLIN5 interaction inhibitors; shares compounds with ABHD5-PLIN5 inh; biochemical ABHD5-PLIN5 interaction, luminescence; inhibition, % at 4 µM; 2,200 compounds, 67% hits; AID 651612; in the data active means inhibition above about 23%
HNF4 split-luc: HNF4 split-luciferase signal hit, counter-screen | 2,200 compounds, 77% hits | inhibition, % at 4 µM | HNF4 dimerization, luminescence, biochemical | shares compounds with ABHD5-PLIN5 inh;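 active means mean inhibition across replicate wells exceeding the computed hit threshold, cut at about 13% in these data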;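 further: light from luciferase halves that rejoin when HNF4 fusion proteins dimerize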
Mdm2-MdmX confirm: confirmation of inhibitors of human Mdm2/MdmX interaction, set 2; shares compounds with HIF-2a block; SaOS-2 split-luciferase Mdm2/MdmX complementation, luminescence; inhibition, % at 8 µM; 740 compounds, 99% hits;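 active means mean inhibition of the luminescence signal across two replicates at or above 26 percent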
Target sequence (O15151 whole entry, looked up): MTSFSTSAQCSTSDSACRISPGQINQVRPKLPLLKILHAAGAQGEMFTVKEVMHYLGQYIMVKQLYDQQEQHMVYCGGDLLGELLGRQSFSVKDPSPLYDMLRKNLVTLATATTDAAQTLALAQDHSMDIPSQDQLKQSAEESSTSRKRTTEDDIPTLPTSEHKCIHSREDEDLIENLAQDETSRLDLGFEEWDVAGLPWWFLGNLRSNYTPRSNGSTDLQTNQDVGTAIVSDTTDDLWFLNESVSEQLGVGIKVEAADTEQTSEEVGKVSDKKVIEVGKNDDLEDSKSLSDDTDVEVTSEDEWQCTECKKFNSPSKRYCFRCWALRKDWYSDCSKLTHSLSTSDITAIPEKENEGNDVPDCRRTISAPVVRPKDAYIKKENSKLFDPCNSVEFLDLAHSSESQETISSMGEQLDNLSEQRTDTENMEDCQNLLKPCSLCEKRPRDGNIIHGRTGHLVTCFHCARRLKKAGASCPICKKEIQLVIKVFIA
Target sequence (Q00987 whole entry, looked up): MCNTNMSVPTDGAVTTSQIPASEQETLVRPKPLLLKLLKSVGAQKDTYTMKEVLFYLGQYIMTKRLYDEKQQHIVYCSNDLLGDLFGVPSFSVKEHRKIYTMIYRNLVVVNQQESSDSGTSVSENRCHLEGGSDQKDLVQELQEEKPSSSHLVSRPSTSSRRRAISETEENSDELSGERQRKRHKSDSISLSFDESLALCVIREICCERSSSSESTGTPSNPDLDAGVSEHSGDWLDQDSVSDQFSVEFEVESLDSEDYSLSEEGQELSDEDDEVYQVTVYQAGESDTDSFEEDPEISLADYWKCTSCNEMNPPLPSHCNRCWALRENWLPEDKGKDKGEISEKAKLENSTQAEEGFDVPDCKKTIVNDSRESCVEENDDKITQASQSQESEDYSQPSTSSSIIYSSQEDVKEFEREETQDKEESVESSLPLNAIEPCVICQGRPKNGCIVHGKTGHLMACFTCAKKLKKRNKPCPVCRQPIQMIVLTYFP
HIF-2a inh conf: HIF-2a inhibition, single concentration confirmation; shares compounds with HIF-2a block; 786-0 RCC cells, HIF-2a luciferase reporter luminescence, overnight; inhibition, % at 18.8 µM; 1,800 compounds, 56% hits;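 active means mean inhibition across four replicates of at least 40 percent at the single tested concentration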
HIF-1a counter: counter-screen for HIF-2a inhibitors: HIF-1a inhibition in MiaPaCa-2 cells; shares compounds with HIF-2a block; MiaPaCa-2 HIF-1a luciferase reporter, desferoxamine, overnight; inhibition, % at 18.8 µM; 1,800 compounds, 72% hits; AID 651589;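 active means mean inhibition of the reporter signal across four replicates at the single tested dose of 50% or more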
A number is an active result.

C[C@@H]1[C@@H](Sc2ccccc2)CC(=O)O[C@@H]1c1ccc(-c2ccccc2)cc1 was read as KKLEB cytotox inactive, ABHD5-PLIN5 inh inactive, Peg3 prom inh 97.5, HIF-2a block 97.7, CF NFkB block 62.4, TRPM1 prom inh inactive, CF NFkB inh conf inactive, Mdm2-MdmX confirm 102.7, HIF-2a inh conf inactive and HIF-1a counter 100.7.
For O=C(c1ccc(Cl)cc1)C1CCN(Cc2ccccc2)CC1 the results were KKLEB cytotox inactive, ABHD5-PLIN5 inh inactive, Peg3 prom inh inactive, HIF-2a block inactive and CF NFkB block inactive.
`O=[N+]([O-])C1C(c2ccccc2)C12c1ccccc1-c1ccccc12` (stereo not given) gave KKLEB cytotox inactive, ABHD5-PLIN5 inh inactive, Peg3 prom inh 53, HIF-2a block 49, CF NFkB block 68, CF NFkB inh conf 46, HIF-2a inh conf 43 and HIF-1a counter inactive.
`CCOC(=O)[C@@H]1[C@H]2COc3cc(OC)ccc3[C@H]2N2C(=O)N(c3ccc(C)cc3)C(=O)[C@@]12C` gave KKLEB cytotox inactive, ABHD5-PLIN5 inh inactive, Peg3 prom inh inactive, HIF-2a block inactive, CF NFkB block inactive and TRPM1 prom inh inactive.
CC(C)N=C(NS(=O)(=O)c1ccccc1)C(Cl)(Cl)Cl was read as KKLEB cytotox inactive, ABHD5-PLIN5 inh inactive, Peg3 prom inh inactive, HIF-2a block 84.0, CF NFkB block 60.0, TRPM1 prom inh 79.0, CF NFkB inh conf 45.3, HIF-2a inh conf 56.6 and HIF-1a counter inactive.
`CC(C)(C)c1ccc(C(=O)O)c(C(=O)c2ccc(C(=O)O)cc2)c1` gave KKLEB cytotox inactive, ABHD5-PLIN5 inh inactive, Peg3 prom inh inactive, HIF-2a block inactive, CF NFkB block inactive and TRPM1 prom inh inactive.
For O=C(c1ccc(-c2ccccc2Cl)o1)N1CCN(S(=O)(=O)c2cccs2)CC1 the results were KKLEB cytotox inactive, ABHD5-PLIN5 inh inactive, Peg3 prom inh inactive, HIF-2a block inactive, CF NFkB block inactive and TRPM1 prom inh inactive.
Cc1[nH]c2ccccc2c(=O)c1C(=O)/C=C/c1ccccc1 was read as KKLEB cytotox inactive, ABHD5-PLIN5 inh 31.7, Peg3 prom inh 105.1, HIF-2a block 90.3, CF NFkB block 60.5, TRPM1 prom inh 84.6, CF NFkB inh conf 46.2, ABHD5 PLIN5 conf 63.1, HNF4 split-luc 55.5, Mdm2-MdmX confirm 102.7, HIF-2a inh conf 85.3 and HIF-1a counter 105.4.
For Cc1cccc(N(Cc2cc(=O)[nH]c3ccccc23)C(=O)CCl)c1 the results were KKLEB cytotox inactive, ABHD5-PLIN5 inh inactive, Peg3 prom inh 95, HIF-2a block 65, CF NFkB block 72, TRPM1 prom inh 76, CF NFkB inh conf 108, Mdm2-MdmX confirm 102, HIF-2a inh conf 90 and HIF-1a counter 104.
Cn1c(NCCN(CCO)CCCc2ccc([N+](=O)[O-])cc2)cc(=O)n(C)c1=O was read as KKLEB cytotox inactive, ABHD5-PLIN5 inh 29.8, Peg3 prom inh inactive, HIF-2a block inactive, CF NFkB block inactive, TRPM1 prom inh inactive, ABHD5 PLIN5 conf inactive and HNF4 split-luc inactive.
`CCOC(=O)/C=C/C(=O)Nc1ccccc1-c1ccccc1NC(=O)/C=C/C(=O)OCC` gave KKLEB cytotox inactive, ABHD5-PLIN5 inh inactive, Peg3 prom inh 70, HIF-2a block 55, CF NFkB block 56, TRPM1 prom inh inactive, CF NFkB inh conf inactive, HIF-2a inh conf inactive and HIF-1a counter inactive.
COc1cc(-c2cc(=O)c3c(O)cc(O)cc3o2)cc(OC)c1OC was read as KKLEB cytotox inactive, ABHD5-PLIN5 inh inactive, Peg3 prom inh inactive, HIF-2a block inactive and CF NFkB block inactive.
For Cc1ccc(S(=O)(=O)N2CCC[C@H]2C(=O)OCC(=O)N2CCc3ccccc32)cc1 the results were KKLEB cytotox inactive, ABHD5-PLIN5 inh inactive, Peg3 prom inh inactive, HIF-2a block inactive and CF NFkB block inactive.
Screening COc1ccccc1Cc1c(-c2ccco2)nc2c(C)cc(Br)cn12 returned KKLEB cytotox inactive, ABHD5-PLIN5 inh 57.9, Peg3 prom inh 97.7, HIF-2a block 92.9, CF NFkB block 66.1, CF NFkB inh conf inactive, ABHD5 PLIN5 conf 35.8 and HNF4 split-luc 40.4.
`Cc1cc(C)c(C(=O)/C=C/c2ccc(C(C)C)cc2)c(=O)[nH]1` gave KKLEB cytotox inactive, ABHD5-PLIN5 inh 37.0, Peg3 prom inh 68.1, HIF-2a block 59.4, CF NFkB block 59.2, TRPM1 prom inh inactive, CF NFkB inh conf 53.3, Mdm2-MdmX confirm 102.7, HIF-2a inh conf 52.5 and HIF-1a counter 102.2.
`O=C(C=Cc1ccccc1O)c1ccccc1O` gave KKLEB cytotox inactive, ABHD5-PLIN5 inh 73.5, Peg3 prom inh inactive, HIF-2a block inactive, CF NFkB block 71.3, TRPM1 prom inh inactive, CF NFkB inh conf inactive, ABHD5 PLIN5 conf 98.0 and HNF4 split-luc 90.5.
Screening CCSc1ccccc1-c1nc(-c2ccncc2)no1 returned KKLEB cytotox inactive, ABHD5-PLIN5 inh inactive, Peg3 prom inh inactive, HIF-2a block inactive, CF NFkB block inactive and TRPM1 prom inh inactive.
For Cc1ccc2nc(-c3ccc(SCC(=O)Nc4nc(C)cs4)nc3)[nH]c2c1 the results were KKLEB cytotox inactive, ABHD5-PLIN5 inh inactive, Peg3 prom inh inactive, HIF-2a block inactive, CF NFkB block inactive and TRPM1 prom inh inactive.
O=C(O)c1cc(/C=N\O)ccc1OCc1ccccc1 was read as KKLEB cytotox inactive, ABHD5-PLIN5 inh inactive, Peg3 prom inh inactive, HIF-2a block inactive, CF NFkB block inactive and TRPM1 prom inh inactive.
